The campaign covered roughly 360,000 compounds. About 3,100 (0.86%) were called active. This is one part of a sample in which actives are shown more often than they occur. Values without a mark were called inactive.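 The calls were made as follows: active = at least 50% inhibition at 5 µM, scaled per plate between neutral and stimulator controls; inactive = the rest.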
Assay: inhibitors of PAF-induced NF-kB signaling, primary screen, cell-based, GFP fluorescence, uHTS (AID 588850);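 also: PAF is a Pseudomonas aeruginosa culture filtrate used as stimulus; plate controls were PAF-stimulated DMSO wells for no effect and unstimulated DMSO wells for full effect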
Conditions: KKLEB NF-kB-GFP reporter, GFP fluorescence overnight, at 5 µM, hits give high values
In the case of `CSCC[C@H](NC(=O)NC1CCCC1)C(=O)O`, the inhibition is reported as -10.3%.
With `Fc1ccc(Nc2nnns2)cc1` the inhibition was -11.2%.
Molecule `CC[N+]1(CC)CC2=Cc3ccccc3CC2C1` (configuration not stated) has an inhibition of -4%.
For `C=CCNC(=S)/N=c1/ccccn1Cc1ccccc1`, the inhibition was -16.5%.
In the case of `C=CCNC(=S)NNc1ncnc2sc3c(c12)CC(C)(C)OC3`, the inhibition is reported as -2%.
`CCCCn1ccnc1C(=O)c1cccc(S(=O)(=O)N2c3ccccc3CC2C)c1` (configuration not stated) showed an inhibition of 2.6%.
`O=C(Nc1nnc(-c2ccc(F)cc2)s1)c1c(F)cccc1Cl` showed an inhibition of 11%.
For `COc1ccc(C(C#N)=C2C=CC(=NO)c3ccccc32)cc1`, the inhibition was 84.7% (active).
With `CCOc1ccc2[nH]c(=O)c(CN(CCCO)S(=O)(=O)c3ccc(F)cc3)cc2c1` the inhibition was 2.3%.
In the case of `COc1cc(C(O)c2nc(-c3cccc(C(=O)O)c3)cs2)ccc1F` (configuration not stated), the inhibition is reported as 12.4%.
Molecule `O=Nc1c(O)cc(O)c2ccccc12` has an inhibition of -12.5%.
For `COc1ccc(CNC(=O)C(c2ccc(O)cc2)N(Cc2ccco2)C(=O)c2snc(C(N)=O)c2N)cc1` (configuration not stated), the inhibition was 80.2% (active).
`COC(=O)c1cc(C(=O)N(Cc2ccccc2)c2ccccn2)cc([N+](=O)[O-])c1` showed an inhibition of 5%.
Molecule `CN(CCc1ccccn1)S(=O)(=O)c1ccc2c3c(cccc13)C(=O)N2` has an inhibition of 5.4%.
`C=C(C)CNC(=O)c1ccc(OC2CCN(C(=O)COC)CC2)cc1` showed an inhibition of 13.1%.
Molecule `COc1ccc(CN2CC[C@H]3C=CC[C@@H](C(=O)N4CCOCC4)[C@H]3C2=O)cc1OC` has an inhibition of -24.1%.
`CCCCOc1ccc(C(=O)NCC(=O)OCC(=O)c2c(N)n(C)c(=O)n(C)c2=O)cc1` showed an inhibition of 14.9%.
In the case of `CN=C(NC#N)NCCSCc1nc[nH]c1C`, the inhibition is reported as -4.5%.
Work on `CCOCCCNC(=O)c1ccc(CS(=O)(=O)c2cccc(C(F)(F)F)c2)o1` yielded an inhibition of -2.1%.
For `Cc1[nH]c(=O)c(C(=O)/C=C/c2ccccc2)c2c1CCCC2`, the inhibition was 51.1% (active).
In the case of `COc1ccc(-c2cc3nc(NCCOc4ccccc4)ccn3n2)cc1`, the inhibition is reported as 20.8%.
In the case of `OCCNc1nc(Nc2ccc(Cl)c(Cl)c2)nc2ccccc12`, the inhibition is reported as 87.5% (active).
Molecule `Cc1ccc(C=O)c([B-](F)(F)F)c1` has an inhibition of -9.8%.
Work on `Cc1cn([C@H]2C[C@H](O)[C@@H](CNC(=O)[C@H](N)Cc3cccnc3)O2)c(=O)[nH]c1=O` yielded an inhibition of -3.6%.
Molecule `Cc1ccsc1C(=O)NC1CCCCC1C` (configuration not stated) has an inhibition of 6.2%.
With `O=C(Cc1ncc(C(F)(F)F)cc1Cl)Nc1cccc(Br)c1` the inhibition was 7.6%.
For `COc1ccc2cc(-c3[nH]ncc3CNCCn3nc(C)cc3C)ccc2c1`, the inhibition was -8.4%.
For `CCOC(=O)C(=Cc1ccccc1)C(=O)c1ccccc1`, the inhibition was 66.7% (active).
For `Cc1cccc(-n2ncc(Cl)c(Cl)c2=O)c1`, the inhibition was 85.5% (active).
In the case of `O=C(Nc1nnc(S(=O)(=O)N2CCCCCC2)s1)c1cccc(Br)c1`, the inhibition is reported as 57% (active).
`NS(=O)(=O)c1ccc(N=Cc2ccc(Br)s2)cc1` showed an inhibition of 2.4%.
Work on `NS(=O)(=O)c1ccc(CCNC(=O)CCCn2c(SCC(=O)N3CCCC3)nc3ccsc3c2=O)cc1` yielded an inhibition of -8.6%.
With `O=S(=O)(Nc1ccc(O)c2ccccc12)c1ccc(OC(F)(F)F)cc1` the inhibition was 96% (active).
`CCCCCCCCc1c(O)nc(-n2[nH]c(C)c(CCO)c2=O)[nH]c1=O` showed an inhibition of 12.1%.
In the case of `CC(c1ccco1)N(C(=O)COc1ccccc1[N+](=O)[O-])c1ccccn1` (configuration not stated), the inhibition is reported as 8.2%.
In the case of `Cc1ccc(NC(=O)CSc2nnc(CNC(=O)c3ccccc3F)o2)cc1`, the inhibition is reported as -6.4%.
For `CC(C)(C)C(=O)CCN1C(=O)C2(OCCO2)c2ccccc21`, the inhibition was -2.6%.
Molecule `O=c1c2c(ncn1Cc1ccccc1)nc1n2CCC1` has an inhibition of 1.3%.
In the case of `O=C(CN1CCOCC1)N1CCCc2c1c(=O)oc1ccc(OCc3ccccc3)cc21`, the inhibition is reported as -14.3%.
In the case of `COc1ccc(CNC(=O)/C(C#N)=C/c2cccc(OC)c2OC)cc1`, the inhibition is reported as 59.3% (active).
Work on `Cn1c(=O)c2c(ncn2CC(=O)N/N=C/c2cn[nH]c2-c2ccc(F)cc2)n(C)c1=O` yielded an inhibition of -32.9%.
In the case of `Cc1cc(Br)ccc1NC(=O)CN(C)C(=O)CN1C(=O)NC2(CCCC2)C1=O`, the inhibition is reported as -8.9%.
Work on `CCOc1ccc(C(=O)NC(=S)Nc2ccc(NC(=O)C(C)C)cc2)cc1[N+](=O)[O-]` yielded an inhibition of 0.2%.
For `O=C1C=C(NS(=O)(=O)c2ccccc2)C(=O)c2ccccc21`, the inhibition was 72% (active).
For `Cc1cccc(C)c1NC(=O)CCS(=O)(=O)c1cccc2nsnc12`, the inhibition was -15.6%.
Work on `CCOC(=O)C1(C)CCCN(C(=O)c2ccc(N(C)C)cc2)C1` (configuration not stated) yielded an inhibition of -1.1%.
With `Cc1cc(C)n(CC(C)NCc2c(C(=O)N3CCOCC3)nc3c(C)cccn23)n1` (configuration not stated) the inhibition was -0.6%.

Reference: PubChem BioAssay AID588850 (Sanford-Burnham Center for Chemical Genomics, 2011)
